Most compounds without a hit are left out; they make up all but 5.7% or so of the library.
TGFb SMAD3 inh: qHTS for Inhibitors of TGF-b; HepG2 CAGA-GFP TGF-b/SMAD3 reporter, GFP fluorescence, 18 h; TGF-beta stimulated, 500 pg/mL final; Potency, µM (series often up to 46.1 µM), for inactives: at the highest dose activity, negative = inhibition, most hits filed as inhibitors; 410,000 tested, 1.2% active; AID 588855, 2011; further: potency means the concentration at half of the fitted maximal effect; on the % scale 0 is the no-effect control and ±100 the full control effect; nearly all actives have a fitted effect of over 65% in size
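Per well, imaged GFP fluorescence of HEPG2 CAGA-GFP cells gives the signal; cells get compound, then TGF-beta (500 pg/mL final), 18 h at 37 degrees C; %Activity versus -TGF-beta and +DMSO controls.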
ATXN2 expr inh: Primary qHTS for Inhibitors of ATXN expression. HEK-293 ATXN2-luciferase reporter, luminescence, 24 h. Potency, µM (series often up to 57 µM), without a hit: at the highest dose activity change, negative = inhibition, actives largely listed as inhibitors. 360,000 tested, 0.72% active; further: potency means the concentration at half of the fitted maximal effect; on the % scale 0 is the no-effect control and ±100 the full control effect; nearly all actives have a fitted effect of over 55% in size
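ATXN2-luciferase reporter cells (luciferase flanked by upstream and downstream ATXN2 gene portions) were treated 24 h at 37 °C with compounds at up to 57 uM. SteadyGlo luminescence gave expression; GF-AFC fluorescence gave viability.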
IL-1B inflam inh: qHTS for Inhibitors of Inflammasome Signaling: IL-1-beta AlphaLISA Primary Screen; THP-1 LPS/ATP IL-1B secretion, AlphaLISA, 16 h; active compounds read low; activity change, % at 57.5 µM; 360,000 tested, 4.7% active; AID 743279, 2014; in the data active means activity change below about -50%; inconclusive means mostly about -30% to -49%; further: on the % scale 0 is the no-effect control and ±100 the full control effect
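THP-1 cells pretreated 1 hr with compounds (up to 57.5 uM final), then stimulated with LPS (250 ng/mL final) plus ATP (1.25 mM final); secreted IL-1B measured by AlphaLISA after 16 hr, decreased signal indicating inhibition.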
HepG2 tox-1: qHTS for Inhibitors of TGF-b: Cytotox Counterscreen. HepG2 CAGA-GFP viability, ATP luminescence, 18 h. 410,000 tested, 0.76% active. Potency, µM (top dose mostly 46.1 µM), for inactives: at the highest dose activity change, negative = cytotoxicity, actives largely listed as cytotoxic; further: potency means the concentration at half of the fitted maximal effect
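CellTiter-Glo luminescence gave cytotoxicity after 18 hours at 37 degrees C. The cells were HepG2 CAGA-GFP in 1% FBS DMEM, stimulated with 500 pg/mL TGF-beta after compound addition. %Activity was normalised to no-cell wells (complete cell-killing) and DMSO (no toxicity), and curves were fitted and classified.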
ATXN viability: Viability Counterscreen for Primary qHTS for Inhibitors of ATXN expression. S2 cells (HEK-293 line with an ATXN2-luciferase reporter) viability, CellTiter-Fluor protease fluorescence, 24 h. Potency, µM (doses to about 56.7 µM), most hits filed as cytotoxic. 400,000 tested, 0.49% active; further: potency means the concentration at half of the fitted maximal effect; nearly all actives have a fitted effect of over 40% in size
TGFb CAGA inh: qHTS for Inhibitors of TGF-b: Confirmation of Cherry Picks | shares compounds with TGFb SMAD3 inh | HepG2 CAGA-GFP TGF-b reporter, GFP fluorescence, 18 h; cells stimulated with TGF-beta, 500 pg/mL | Potency, µM (highest dose often 46.1 µM), inactives show at the top dose activity, negative = inhibition, usual class: inhibitors | 1,600 tested, 63% active; further: potency means the concentration at half of the fitted maximal effect; on the % scale 0 is the no-effect control and ±100 the full control effect; nearly all actives have a fitted effect of over 65% in size
HepG2 tox-2: qHTS for Inhibitors of TGF-b: Cytotox Counterscreen for Cherry Picks. shares compounds with TGFb SMAD3 inh. Potency, µM (highest dose often 46.1 µM), for the others: at the highest dose activity, negative = cytotoxicity, hits mostly inhibitors. AID 720535, 2013. HepG2 CAGA-GFP viability, ATP luminescence, 18 h; cells stimulated with TGF-beta, 500 pg/mL. 1,600 tested, 27% active; further: potency means the concentration at half of the fitted maximal effect; on the % scale 0 is the no-effect control and ±100 the full control effect; nearly all actives have a fitted effect of over 70% in size
CCL64 TGFb inh: qHTS for Inhibitors of TGF-b: CCL64 Cells Orthogonal Assay for Cherry Picks; shares compounds with TGFb SMAD3 inh; CCL64 CAGA-GFP reporter, TGF-b stimulated, GFP fluorescence, 18 h; Potency, µM (series often up to 46.1 µM), for inactives: at the top dose activity, negative = inhibition, usual class: inhibitors; 1,600 tested, 41% active; AID 720536, 2013; further: potency means the concentration at half of the fitted maximal effect; nearly all actives have a fitted effect of over 65% in size
COP TGFb inh: qHTS for Inhibitors of TGF-b: Hit Validation in HepG2 Cells using COP promoter; shares compounds with TGFb SMAD3 inh; HepG2 COP-GFP TGF-b reporter, GFP fluorescence, 18 h; cells stimulated by added recombinant TGF-beta; Potency, µM (doses to about 46.1 µM), for inactives: top-dose activity, negative = inhibition, hits mostly inhibitors; 1,600 tested, 3% active; AID 720537, 2013; further: potency means the concentration at half of the fitted maximal effect; nearly all actives have a fitted effect of over 70% in size
* = called active by the depositor; i = inactive; ? = inconclusive; / = no result shown. Unless noted, the call rests on the fitted dose curve; in most records, active means well fitted curve in the direction sought with a large enough effect; inconclusive means small, poorly fitted or top-dose-only effect, or another doubt; inactive means no such curve, though single readings can be large; an effect the other way counts as inactive or inconclusive.

SMILES	TGFb SMAD3 inh	ATXN2 expr inh	IL-1B inflam inh	HepG2 tox-1	ATXN viability	TGFb CAGA inh	HepG2 tox-2	CCL64 TGFb inh	COP TGFb inh
COc1ccc(/C=C2\SC(=S)N(CCC(=O)NCCCn3ccnc3)C2=O)cc1	?	/	-27.4	-33.7%	i	/	/	/	/
CC(C)CC(COCc1cccc(Cl)c1)N1CCN(C(=O)c2ccc(C(F)(F)F)cc2)CCC1=O (centres undefined)	10µM*	-3.6%	?	-27.3%	/	18.4µM*	-11.0%	?	-0.9%
COc1cc(C(=O)NCC(c2ccc(F)cc2)N2CCOCC2)ccc1OCc1ccccc1Cl (centres undefined)	20µM*	-9.1%	-59.9*	-16.0%	i	?	?	?	67.8%
CCOc1ccc2cc(S(=O)(=O)N3CCN(C)CC3)ccc2c1	-44.1%	0.9%	-4.0	0.3%	i	/	/	/	/
CC1CCN(C(=O)CSc2nnc(NC(=O)Nc3ccccc3)s2)CC1	?	/	/	-27.1%	/	/	/	/	/
FC(F)(F)c1cccc(-c2nc3nc(Cl)c(Cl)nc3[nH]2)c1	2.24µM*	/	-17.9	-33.0%	i	6.51µM*	6.51µM*	5.17µM*	63.9%
COc1cccc(OC)c1CN1CCC2(CCC(CNC(=O)c3ccccc3)O2)CC1 (centres undefined)	/	/	/	/	i	/	/	/	/
NC(=S)NN=Cc1c[nH]c2nccnc12	12.6µM*	/	50.9	-25.5%	?	?	?	26.6%	38.0%
Cc1ccc(CNC(=O)c2c(-c3cccc(Br)c3)noc2C)o1	1.0%	-5.0%	/	-1.5%	i	/	/	/	/
COc1ccc(-c2csc(C(C)(O)c3ccccc3)n2)cc1 (centres undefined)	-20.4%	20.2%	-15.8	-34.6%	i	/	/	/	/
COc1cc(CN(C(=O)c2ccc(Cl)cc2)C2CCS(=O)(=O)C2)cc(OC)c1OC (centres undefined)	-12.5%	2.3%	/	2.8%	i	/	/	/	/
CC(=O)N(C1=C(N)C(=O)c2ccccc2C1=O)C(C)C	-9.7%	-27.5%	57.4	-12.7%	i	/	/	/	/
CCCC(=O)C1=C(c2cccc(OC)c2)N(C(=O)CCC)n2c(C)nnc2S1	?	/	/	-84.9%	/	/	/	/	/
CC(=O)Oc1ccccc1C(=O)C=Cc1cccc([N+](=O)[O-])c1	7.08µM*	?	-100.6*	-30.9%	/	10.3µM*	?	5.8µM*	?
